Reference: the supplement of paper PMC10849652
Targets with a hit are over-represented here; the source holds about 7,900 in all. About 0.6% of all pairs of compound and target were hits. Unmarked numbers belong to inactive results.

Tests used:
Test in all cases: log2 fold change, soluble protein after heating vs DMSO (PISA); higher = thermal stabilisation; K562 cells, 10 uM, 30 min; active = over 0.2 and 3.5 SD of the protein, either way, in both replicates (recomputed)
[1] = compound: C#Cc1cccc(Nc2ncnc3cc(OCCOC)c(OCCOC)cc23)c1 [erlotinib]
How it was run: (§1)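 For each measurement, 10 μM compound was applied for 30 min to K562 cells at 2×10^6 cells/mL. Aliquots were heated for 3 min across 48°C-58°C, pooled, and extracted in PBS with 0.5% NP-40 at 4°C; the supernatant after 21,000xg for 90 min was soluble protein. This was quantified by TMTpro 16plex LC-MS/MS with channel sums equalised, and thermal stability was reported relative to control samples from duplicates, on a log2 fold-change scale.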

[2] = compound: C/C(=N\NC(=O)C1=CC(=CC=C1)S(=O)(=O)N2CCOCC2)/C3=C(C=CC(=C3)Cl)O
How it was run: as §1

[3] = compound: C1=CC(=C(C=C1Cl)C2=NC3=NC=CN=C3C(=N2)NC4=CC=NC=C4)F
How it was run: as §1

[4] = compound: C1=CC(=CC=C1C2=NC3=C(N2)C=C(C=C3)C(=O)N)OC4=CC=C(C=C4)Cl
How it was run: as §1

[5] = compound: C1=CC2=C(C=CC(=C2)/C=C\3/C(=O)NC(=NCC4=CC=CS4)S3)N=C1
How it was run: as §1

[6] = compound: C1=CC2=NC=CN=C2C=C1/C=C/3\C(=O)NC(=O)S3
How it was run: as §1

[7] = compound: C1=CC=C(C=C1)C2=NC(=C(N2)C3=CC=NC=C3)C4=CC(=C(C=C4)Cl)O
How it was run: as §1

[8] = compound: C1=CC=C2C(=C1)C3=NNC4=CC=CC(=C43)C2=O
How it was run: as §1

[9] = compound: C1CCN(C1)C(=O)NC2=CC=CC(=C2)NC3=NC=C(C(=N3)NCCC4=CN=CN4)Br
How it was run: as §1

[10] = compound: C1CN(CCC1(CC2=CC=C(C=C2)Cl)N)C3=NC=NC4=C3C=CN4
How it was run: as §1

Sequence of UniProt Q9UKF6 (Q9UKF6 whole entry, looked up): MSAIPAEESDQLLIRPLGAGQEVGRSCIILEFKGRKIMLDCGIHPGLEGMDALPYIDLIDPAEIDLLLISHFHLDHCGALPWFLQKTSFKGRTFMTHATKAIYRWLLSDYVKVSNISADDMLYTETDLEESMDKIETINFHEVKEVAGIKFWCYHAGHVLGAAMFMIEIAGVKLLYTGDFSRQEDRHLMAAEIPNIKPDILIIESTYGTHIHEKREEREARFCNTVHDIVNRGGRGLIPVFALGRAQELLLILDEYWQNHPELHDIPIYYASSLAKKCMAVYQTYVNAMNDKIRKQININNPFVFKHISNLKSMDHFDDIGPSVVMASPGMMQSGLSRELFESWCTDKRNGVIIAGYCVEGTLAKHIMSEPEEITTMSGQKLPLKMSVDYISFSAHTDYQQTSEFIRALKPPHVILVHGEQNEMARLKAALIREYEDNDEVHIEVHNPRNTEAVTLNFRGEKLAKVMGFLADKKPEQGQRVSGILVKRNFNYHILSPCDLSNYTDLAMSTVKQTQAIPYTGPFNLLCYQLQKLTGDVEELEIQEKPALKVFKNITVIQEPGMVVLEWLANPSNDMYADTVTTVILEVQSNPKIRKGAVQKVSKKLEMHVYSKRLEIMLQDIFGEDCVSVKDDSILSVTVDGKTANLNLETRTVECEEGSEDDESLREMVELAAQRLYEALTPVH
Sequence of UniProt O75153 (O75153 whole entry, looked up): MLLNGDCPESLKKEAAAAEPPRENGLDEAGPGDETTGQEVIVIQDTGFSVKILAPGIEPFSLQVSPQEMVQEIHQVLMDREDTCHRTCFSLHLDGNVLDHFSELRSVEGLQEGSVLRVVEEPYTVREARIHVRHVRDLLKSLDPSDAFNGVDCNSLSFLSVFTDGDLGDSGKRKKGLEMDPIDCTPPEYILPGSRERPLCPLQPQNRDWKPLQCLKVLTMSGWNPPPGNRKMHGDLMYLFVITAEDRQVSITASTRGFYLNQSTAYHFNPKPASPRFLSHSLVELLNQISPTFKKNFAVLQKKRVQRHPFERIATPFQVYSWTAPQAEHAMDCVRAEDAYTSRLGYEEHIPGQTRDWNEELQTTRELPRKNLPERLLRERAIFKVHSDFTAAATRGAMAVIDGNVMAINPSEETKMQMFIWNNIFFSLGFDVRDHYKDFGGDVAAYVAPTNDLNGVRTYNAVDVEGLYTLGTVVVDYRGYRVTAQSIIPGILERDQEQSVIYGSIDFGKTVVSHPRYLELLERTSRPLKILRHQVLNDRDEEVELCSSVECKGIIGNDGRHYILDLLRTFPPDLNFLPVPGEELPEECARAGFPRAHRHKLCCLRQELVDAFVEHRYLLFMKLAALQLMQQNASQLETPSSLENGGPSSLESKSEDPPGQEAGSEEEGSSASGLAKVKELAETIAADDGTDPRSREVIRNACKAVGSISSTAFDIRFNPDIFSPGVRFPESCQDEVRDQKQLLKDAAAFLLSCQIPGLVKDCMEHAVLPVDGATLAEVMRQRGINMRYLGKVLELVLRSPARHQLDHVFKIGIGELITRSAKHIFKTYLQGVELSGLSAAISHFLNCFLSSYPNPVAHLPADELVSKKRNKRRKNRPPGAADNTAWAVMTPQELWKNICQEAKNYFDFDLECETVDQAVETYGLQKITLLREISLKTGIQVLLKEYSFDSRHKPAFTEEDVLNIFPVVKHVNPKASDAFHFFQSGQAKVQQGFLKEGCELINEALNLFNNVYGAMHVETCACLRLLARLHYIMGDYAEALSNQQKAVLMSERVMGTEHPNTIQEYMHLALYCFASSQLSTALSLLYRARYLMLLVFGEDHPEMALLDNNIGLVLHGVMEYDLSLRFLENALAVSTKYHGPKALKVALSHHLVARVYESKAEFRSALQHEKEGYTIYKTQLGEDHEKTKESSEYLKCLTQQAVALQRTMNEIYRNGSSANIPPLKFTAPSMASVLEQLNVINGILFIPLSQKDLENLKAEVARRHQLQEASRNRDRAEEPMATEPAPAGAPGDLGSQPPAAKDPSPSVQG
Sequence of UniProt Q9Y5P4 (Q9Y5P4 whole entry, looked up): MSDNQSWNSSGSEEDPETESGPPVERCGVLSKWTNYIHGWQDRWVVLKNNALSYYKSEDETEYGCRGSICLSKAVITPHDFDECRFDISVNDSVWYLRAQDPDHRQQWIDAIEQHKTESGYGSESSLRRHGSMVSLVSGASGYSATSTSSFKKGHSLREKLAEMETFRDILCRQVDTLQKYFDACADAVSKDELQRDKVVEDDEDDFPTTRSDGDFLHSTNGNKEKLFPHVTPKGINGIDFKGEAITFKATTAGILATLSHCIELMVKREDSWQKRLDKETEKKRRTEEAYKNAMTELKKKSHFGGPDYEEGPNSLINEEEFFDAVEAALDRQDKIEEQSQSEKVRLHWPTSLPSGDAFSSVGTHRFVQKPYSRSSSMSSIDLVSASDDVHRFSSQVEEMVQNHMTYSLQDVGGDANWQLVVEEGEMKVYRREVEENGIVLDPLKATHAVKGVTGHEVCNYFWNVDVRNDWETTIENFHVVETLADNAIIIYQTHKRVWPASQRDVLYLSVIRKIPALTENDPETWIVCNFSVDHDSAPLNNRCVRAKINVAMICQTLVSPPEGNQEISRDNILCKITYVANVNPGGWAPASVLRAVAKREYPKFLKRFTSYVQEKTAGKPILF
Sequence of UniProt P16152 (P16152 whole entry, looked up): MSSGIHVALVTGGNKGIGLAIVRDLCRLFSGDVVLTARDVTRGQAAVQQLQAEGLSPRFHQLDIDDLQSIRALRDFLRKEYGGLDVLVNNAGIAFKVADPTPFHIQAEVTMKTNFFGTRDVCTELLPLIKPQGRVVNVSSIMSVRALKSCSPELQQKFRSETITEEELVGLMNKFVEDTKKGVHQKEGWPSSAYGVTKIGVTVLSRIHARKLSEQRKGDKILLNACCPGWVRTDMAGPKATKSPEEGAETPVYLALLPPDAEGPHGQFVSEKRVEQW
Sequence of UniProt Q8IUI8 (Q8IUI8 whole entry, looked up): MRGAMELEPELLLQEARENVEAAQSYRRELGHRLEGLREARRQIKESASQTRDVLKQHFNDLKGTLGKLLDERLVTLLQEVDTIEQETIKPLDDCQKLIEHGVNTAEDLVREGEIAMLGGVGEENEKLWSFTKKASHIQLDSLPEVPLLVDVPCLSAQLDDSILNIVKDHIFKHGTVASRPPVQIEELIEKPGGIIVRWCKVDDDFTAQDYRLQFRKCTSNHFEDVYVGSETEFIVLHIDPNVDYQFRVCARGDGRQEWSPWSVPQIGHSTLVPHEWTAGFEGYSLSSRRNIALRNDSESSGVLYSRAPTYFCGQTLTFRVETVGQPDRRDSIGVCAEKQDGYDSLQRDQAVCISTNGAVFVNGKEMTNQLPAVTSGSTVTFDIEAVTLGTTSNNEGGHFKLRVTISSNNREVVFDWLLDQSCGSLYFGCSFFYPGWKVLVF
Sequence of UniProt Q9UNS2 (Q9UNS2 whole entry, looked up): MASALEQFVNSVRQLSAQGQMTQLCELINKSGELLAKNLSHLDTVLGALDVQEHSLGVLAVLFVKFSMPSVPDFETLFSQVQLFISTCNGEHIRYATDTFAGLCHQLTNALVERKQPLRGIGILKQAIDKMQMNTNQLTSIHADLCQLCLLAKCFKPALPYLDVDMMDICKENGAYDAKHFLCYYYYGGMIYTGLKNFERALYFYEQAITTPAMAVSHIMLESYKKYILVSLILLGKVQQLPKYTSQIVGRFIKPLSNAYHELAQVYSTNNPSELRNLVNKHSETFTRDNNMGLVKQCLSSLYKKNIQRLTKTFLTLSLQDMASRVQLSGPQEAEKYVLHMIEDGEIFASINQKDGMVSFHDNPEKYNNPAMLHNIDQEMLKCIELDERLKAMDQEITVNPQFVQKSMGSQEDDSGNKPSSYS
Sequence of UniProt Q6NZI2 (Q6NZI2 whole entry, looked up): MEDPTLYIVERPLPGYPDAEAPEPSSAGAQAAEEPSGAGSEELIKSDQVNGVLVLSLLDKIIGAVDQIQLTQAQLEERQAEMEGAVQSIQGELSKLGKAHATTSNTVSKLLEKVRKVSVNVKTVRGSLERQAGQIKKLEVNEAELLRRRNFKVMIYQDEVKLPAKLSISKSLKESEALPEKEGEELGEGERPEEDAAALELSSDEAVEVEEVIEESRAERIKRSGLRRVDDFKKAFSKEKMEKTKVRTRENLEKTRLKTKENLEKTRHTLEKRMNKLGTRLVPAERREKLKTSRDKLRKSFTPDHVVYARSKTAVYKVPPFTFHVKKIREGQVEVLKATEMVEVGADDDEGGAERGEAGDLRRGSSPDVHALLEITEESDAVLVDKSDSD
Sequence of UniProt Q9NZN8 (Q9NZN8 whole entry, looked up): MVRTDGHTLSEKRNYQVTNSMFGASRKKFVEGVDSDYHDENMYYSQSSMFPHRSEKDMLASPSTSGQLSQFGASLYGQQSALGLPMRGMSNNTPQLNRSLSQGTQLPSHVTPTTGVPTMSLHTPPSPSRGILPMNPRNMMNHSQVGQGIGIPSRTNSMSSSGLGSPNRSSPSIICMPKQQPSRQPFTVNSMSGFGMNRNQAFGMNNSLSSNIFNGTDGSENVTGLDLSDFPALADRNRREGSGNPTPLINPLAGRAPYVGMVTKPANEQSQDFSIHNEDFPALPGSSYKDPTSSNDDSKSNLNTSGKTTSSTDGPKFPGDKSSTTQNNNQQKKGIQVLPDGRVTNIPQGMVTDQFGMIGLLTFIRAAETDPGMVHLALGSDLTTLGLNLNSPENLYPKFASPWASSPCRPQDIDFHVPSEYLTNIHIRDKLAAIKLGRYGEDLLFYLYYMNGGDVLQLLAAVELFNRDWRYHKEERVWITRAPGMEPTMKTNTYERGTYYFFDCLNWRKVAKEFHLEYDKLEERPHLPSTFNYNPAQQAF
Sequence of UniProt P06493 (P06493 whole entry, looked up): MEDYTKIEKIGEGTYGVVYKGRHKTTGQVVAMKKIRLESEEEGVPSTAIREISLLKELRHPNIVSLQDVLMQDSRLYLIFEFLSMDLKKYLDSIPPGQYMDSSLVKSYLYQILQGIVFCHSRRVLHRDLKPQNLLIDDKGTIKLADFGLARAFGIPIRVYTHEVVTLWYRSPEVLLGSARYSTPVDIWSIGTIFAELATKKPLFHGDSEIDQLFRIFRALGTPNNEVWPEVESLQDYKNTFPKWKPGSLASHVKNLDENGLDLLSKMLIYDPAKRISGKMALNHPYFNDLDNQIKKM

Row | Target | log2 fold change [1] | log2 fold change [2] | log2 fold change [3] | log2 fold change [4] | log2 fold change [5] | log2 fold change [6] | log2 fold change [7] | log2 fold change [8] | log2 fold change [9] | log2 fold change [10]
1 | CAMSAP1 isoform 3 (UniProt Q5T5Y3) | -0.084 | 0.023 | -0.014 | -0.013 | 0.058 | 0.007 | 0.035 | -0.078 | -0.016 | 0.006
2 | COMT (UniProt P21964) | -0.026 | 0.076 | -0.015 | -0.08 | 0.023 | 0.012 | 0.026 | 0.029 | 0.031 | -0.059
3 | CNOT4 isoform 6 (UniProt O95628) | 0.004 | 0.06 | 0.026 | 0.014 | 0.03 | 0.003 | -0.007 | -0.043 | -0.011 | 0.044
4 | CBX1 (UniProt P83916) | 0.025 | -0.044 | 0.022 | 0.072 | 0.004 | 0.089 | -0.055 | -0.026 | -0.007 | -0.027
5 | CS (UniProt O75390) | 0.028 | 0.035 | 0.033 | 0.002 | 0.051 | -0.009 | 0.072 | -0.064 | -0.015 | 0.035
6 | CASP2 (UniProt P42575) | 0.069 | -0.007 | 0.056 | -0.011 | 0.054 | -0.025 | -0.011 | 0.028 | 0.004 | -0.053
7 | CPSF7 isoform 3 (UniProt Q8N684) | -0.035 | 0.054 | -0.015 | 0.041 | -0.001 | 0.005 | 0.01 | -0.005 | -0.035 | -0.016
8 | CPSF3 (UniProt Q9UKF6) | 0.006 | 0.104 | 0.028 | 0 | -0.003 | 0.048 | 0 | -0.022 | -0.005 | -0.011
9 | CDKN2AIP (UniProt Q9NXV6) | 0.017 | -0.018 | 0 | 0.056 | 0.018 | 0.009 | 0.036 | 0.007 | -0.006 | -0.021
10 | COPS3 (UniProt Q9UNS2) | -0.019 | 0.035 | 0.091 | 0.016 | 0.055 | 0.01 | -0.009 | 0.007 | 0.014 | 0.014
11 | CETN3 (UniProt O15182) | -0.098 | 0.009 | -0.065 | -0.022 | 0.027 | 0.077 | -0.12 | -0.055 | 0.041 | -0.125
12 | CDK5RAP1 (UniProt Q96SZ6) | 0.076 | -0.555 (active) | 0.046 | -0.025 | 0.134 | -0.03 | 0.069 | 0.078 | 0.072 | -0.029
13 | CDK12 (UniProt Q9NYV4) | -0.049 | 0.001 | -0.44 | 0.076 | -0.06 | -0.053 | -0.066 | -0.23 | -0.077 | -0.187
14 | CDK1 (UniProt P06493) | 0.045 | 0.06 | 0.021 | 0.003 | -0.054 | 0.018 | 0.003 | -0.003 | 0.007 | -0.009
15 | CCZ1 (UniProt P86791) | 0.027 | 0.046 | -0.003 | 0.064 | 0.034 | -0.017 | 0.031 | 0.011 | 0.016 | 0.011
16 | CERT isoform 3 (UniProt Q9Y5P4) | 0.05 | 0.083 | 0.018 | -0.009 | 0.039 | 0.005 | 0.044 | 0 | -0.054 | -0.007
17 | COX5B (UniProt P10606) | -0.068 | 0.062 | 0.16 | -0.041 | 0.032 | 0.03 | 0.114 | -0.023 | -0.067 | -0.003
18 | CRLF3 (UniProt Q8IUI8) | 0.09 | -0.034 | 0.036 | -0.015 | 0.076 | 0.019 | -0.018 | -0.028 | 0.027 | -0.04
19 | CNOT2 (UniProt Q9NZN8) | 0.043 | 0.059 | 0.009 | -0.024 | 0.016 | 0.045 | -0.031 | -0.042 | -0.019 | -0.034
20 | CAVIN1 (UniProt Q6NZI2) | -0.06 | -0.085 | -0.309 | 0.121 | -0.04 | -0.002 | 0.274 | 0.07 | 0.062 | -0.137
21 | CBR1 (UniProt P16152) | 0.011 | 0.066 | 0.115 | 0.008 | -0.009 | 0.028 | 0.186 | -0.038 | -0.027 | 0.057
22 | CDC42BPA isoform 6 (UniProt Q5VT25) | -0.081 | 0.115 | -0.022 | 0.008 | -0.337 | -0.011 | 0.03 | 0.073 | -0.03 | -0.396
23 | CLPX (UniProt O76031) | -0.062 | 0.056 | 0.01 | 0.004 | -0.009 | 0.036 | -0.008 | -0.034 | -0.03 | -0.003
24 | CLCN7 (UniProt P51798) | 0.079 | 0.047 | 0.075 | -0.008 | 0.023 | 0.063 | 0.076 | -0.05 | 0.016 | 0.001
25 | COX17 (UniProt Q14061) | -0.032 | -0.064 | 0.375 | -0.009 | 0.035 | – | 0.207 | 0.404 | -0.117 | 0
26 | CMTM3 (UniProt Q96MX0) | 0.032 | -0.055 | 0.166 | -0.044 | 0.034 | 0.066 | – | -0.007 | 0.002 | 0.051
27 | CLUH (UniProt O75153) | 0.08 | 0 | 0.318 | -0.042 | 0.137 | 0.324 (active) | 0.03 | 0.058 | -0.043 | -0.027
28 | CNN3 (UniProt Q15417) | 0.013 | 0.158 | 0.064 | -0.088 | 0.054 | 0.056 | – | 0.016 | 0.041 | -0.116
29 | CDK17 isoform 2 (UniProt Q00537) | 0.086 | 0.008 | 0.059 | -0.075 | -0.123 | -0.081 | – | 0.064 | – | –
30 | CAMK2G isoform 6 (UniProt Q13555) | -0.003 | -0.096 | -0.047 | -0.098 | 0.054 | 0.009 | 0.055 | 0.08 | -0.02 | 0.015
